From PubChem BioAssay AID504710 (Sanford-Burnham Center for Chemical Genomics, 2011)
Calls of active or inactive are those of the source.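 How the source made its calls: active means inhibition reaching about 16% in any single replicate (limit read from the data); inactive means the rest.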

Each compound was assayed against Hexokinase HKDC1 (Homo sapiens) (UniProt Q2TB90) (assay: compounds lowering human HKDC1 activity – biochemical, single concentration, confirmation (AID 504710)). Details: recombinant HKDC1, G6PDH/diaphorase/resazurin fluorescence; at 20 µM; stronger effect = higher value.
Sequence of Hexokinase HKDC1 (Homo sapiens) (Q2TB90 whole entry, looked up): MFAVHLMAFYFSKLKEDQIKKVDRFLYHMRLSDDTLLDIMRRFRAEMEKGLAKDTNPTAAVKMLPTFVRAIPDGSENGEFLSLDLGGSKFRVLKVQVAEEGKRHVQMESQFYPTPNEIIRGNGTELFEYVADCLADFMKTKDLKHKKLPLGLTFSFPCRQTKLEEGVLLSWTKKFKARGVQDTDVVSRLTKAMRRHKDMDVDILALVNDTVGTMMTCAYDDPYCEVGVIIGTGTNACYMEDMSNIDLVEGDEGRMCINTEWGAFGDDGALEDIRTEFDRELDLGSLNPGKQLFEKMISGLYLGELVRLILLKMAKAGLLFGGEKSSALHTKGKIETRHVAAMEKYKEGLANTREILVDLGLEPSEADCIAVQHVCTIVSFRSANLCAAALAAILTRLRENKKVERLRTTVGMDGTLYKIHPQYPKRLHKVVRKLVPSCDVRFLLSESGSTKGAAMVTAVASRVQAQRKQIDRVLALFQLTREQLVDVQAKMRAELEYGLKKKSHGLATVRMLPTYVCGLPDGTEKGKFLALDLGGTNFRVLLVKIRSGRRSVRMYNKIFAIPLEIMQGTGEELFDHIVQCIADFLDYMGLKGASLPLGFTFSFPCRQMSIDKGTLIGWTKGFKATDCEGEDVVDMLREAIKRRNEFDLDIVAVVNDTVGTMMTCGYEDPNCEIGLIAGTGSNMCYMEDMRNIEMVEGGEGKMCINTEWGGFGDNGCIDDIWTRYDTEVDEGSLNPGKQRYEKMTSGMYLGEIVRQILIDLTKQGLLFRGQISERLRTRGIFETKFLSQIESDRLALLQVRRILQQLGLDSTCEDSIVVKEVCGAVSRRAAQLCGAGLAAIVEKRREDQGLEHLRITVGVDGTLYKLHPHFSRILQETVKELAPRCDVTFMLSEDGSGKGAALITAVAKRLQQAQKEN
`Cc1cccc(N2C(=O)NC(=O)/C(=C\c3cc(C)n(-c4sc5c(c4C#N)CCCC5)c3C)C2=O)c1C` was tested, and the inhibition was 54.9% (active).
With `Cc1cc(/C=C2\C(=O)NC(=O)N(c3ccc(Cl)cc3)C2=O)c(C)n1-c1sc2c(c1C#N)CCCC2` the inhibition was 56.4% (active).
With `COC(=O)C1CN(C#N)N(c2ccc(Cl)cc2)C12c1ccccc1-c1ccccc12` (centres undefined) the inhibition was 73.6% (active).
In the case of `Cc1ccc2c(C)c3ccc4ccccc4c3c[n+]2c1`, the inhibition is reported as -65.5% (inactive).
In the case of `Cc1ccc(N2C(=O)NC(=O)/C(=C\c3cc(C)n(-c4sc5c(c4C#N)CCCC5)c3C)C2=O)cc1`, the inhibition is reported as 77.3% (active).
`O=C1NC(=S)N(c2ccc(F)cc2)C(=O)/C1=C\c1ccoc1` was tested, and the inhibition was 55.2% (active).
For `COC(=O)C[C@]1(C(=O)OC)CN(C#N)N(c2ccc(Cl)cc2)C12c1ccccc1-c1ccccc12`, the inhibition was 62.4% (active).
In the case of `Nc1c(Br)cc2c3c(cccc13)-c1ccccc1-2`, the inhibition is reported as 51.2% (active).
For `CC(=O)OC1C2(CC3N4C(=O)C5(CO)SSC4(CC31O)C(=O)N5C)OC(C)C(C)(C)C2=O` (centres undefined), the inhibition was -77% (inactive).
For `O=c1c2ccccc2[se]n1-c1ccccc1`, the inhibition was 5.01% (active).
For `CCN(CC)CCCNC(=O)c1c(O)c2ccccc2n(Cc2ccccc2)c1=O`, the inhibition was -37.1% (inactive).
With `COc1ccc(OC)c(N2C(=O)/C(=C/c3ccco3)C(=O)NC2=S)c1` the inhibition was 77.4% (active).
In the case of `COC(=O)[C@@H]1[C@@H](C(=O)OC)C2(c3ccccc3-c3ccccc32)N(c2ccc(Cl)cc2)N1C#N`, the inhibition is reported as 43.1% (active).
`COC(=O)C1=C(C(=O)OC)SC2(S1)C(C(=O)OC)=C(C(=O)OC)Sc1c2ssc1=O` was tested, and the inhibition was -88.9% (inactive).
